hcDAF12 agonist: H. contortus DAF-12 nuclear receptor activators, primary screen, cell-based, luminescence, HEK293, lit1-tk-luc reporter; HEK293 hcDAF-12 lit1-tk-luc reporter; 0% DMSO, 100% Δ7-dafachronic acid; activation, % at 6.8 µM; 370,000 tested, 1.4% active; AID 652067, 2013;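 active means activation above the mean of all tested compounds plus 3 SD, cut at about 5.5% in these data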;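 further: 100% = response to 3 µM Δ7-dafachronic acid high control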
DAX1 inh-1: DAX1 (NR0B1) inhibitors on StAR promoter, primary screen, cell-based, luminescence, SF-1 (NR5A1), full-length DAX-1. HEK293T StAR-luciferase reporter, SF-1/DAX-1 repression relief. inhibition, % at 6.8 µM. 370,000 tested, 1.1% active. AID 652010, 2013;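 active means inhibition above the mean over all tested compounds plus 3 SD, cut at about 3.6% in these data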;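 further: 0% = DAX-1 cells with DMSO and 100% = cells lacking DAX-1 with DMSO; higher inhibition means more luminescence from relief of DAX-1 repression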
hgDAF12 agonist: H. glycines DAF-12 receptor agonists, primary screen, cell-based, luminescence, HEK293, GAL4 fusion, UAS-luciferase. activation, % at 6.8 µM. Nuclear hormone receptor DAF-12 (Heterodera glycines), GAL4 fusion. 370,000 tested, 1.8% active. AID 687014, 2013. HEK293 GAL4-hgDAF12 UAS-luciferase reporter, agonist luminescence; normalized to butyrate control;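 active means activation above a cutoff set at the mean of all screened compounds plus 3 SD, cut at about 10% in these data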;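 further: 0% = DMSO wells and 100% = sodium butyrate wells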
ssDAF12 agonist: S. stercoralis DAF-12 nuclear receptor activators, primary screen, cell-based, luminescence, HEK293, GRIP1 co-expression, lit1-tk-luc; HEK293 ssDAF-12/GRIP1 lit1-tk-luc reporter; % of 3 µM dafachronic acid response; AID 652126, 2013; Nuclear hormone receptor DAF-12 (Strongyloides stercoralis); 370,000 tested, 1% active; activation, % at 6.8 µM;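 active means activation above the mean over all tested compounds plus 3 SD, cut at about 0.9% in these data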;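 further: 0% = DMSO-only wells and 100% = 3 µM delta7-dafachronic acid wells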
Rev-erbA mod: modulators of Rev-erb alpha DNA binding, primary screen, biochemical, FITC-DNA, fluorescence polarization, uHTS | Nuclear receptor subfamily 1 group D member 1 (Homo sapiens), P20393 | Rev-erbα–FITC-DNA binding, 90 min | activity, % at 10 µM | 370,000 tested, 0.79% active | AID 1259318, 2017;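 active means activity above about 14%, limit read from the data; passing the limit was not always enough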;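 further: 0% = DMSO wells with 35 nM protein and 100% = DMSO wells with 750 nM protein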
DAX1 inh-2: DAX1 (NR0B1) inhibitors, primary screen, cell-based, HEK293, Gal4-DAX1, luciferase luminescence; 340,000 tested, 0.99% active; Nuclear receptor subfamily 0 group B member 1 (Homo sapiens), P51843; inhibition, % at 6.75 µM; AID 504766, 2011; HEK293 Gal4-DAX1 luciferase reporter;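 active means inhibition above the mean over all tested compounds plus 3 SD, cut at about 4.2% in these data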;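 further: 0% = DAX1-transfected cells with DMSO and 100% = empty-vector control cells with DMSO; inhibition shows as a rise in luminescence from relieved DAX1 repression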
LXRb hcDAF ctr: LXR agonists, Gal4 luciferase reporter, confirmation, counter-screen for hcDAF-12 agonist project, cell-based, luminescence, HEK293, H. contortus campaign; shares compounds with hcDAF12 agonist; activation, % at 6.8 µM; HEK293 Gal4-LXR tk-luc reporter, 24 h; normalized: DMSO 0%, positive control 100%; AID 743027, 2013; 3,400 tested, under 10 active;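 active means mean percent activation of the reporter above a cutoff set as the average over tested compounds plus their standard deviation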
Target sequence (P55055 whole entry, looked up, the tested form may be a part): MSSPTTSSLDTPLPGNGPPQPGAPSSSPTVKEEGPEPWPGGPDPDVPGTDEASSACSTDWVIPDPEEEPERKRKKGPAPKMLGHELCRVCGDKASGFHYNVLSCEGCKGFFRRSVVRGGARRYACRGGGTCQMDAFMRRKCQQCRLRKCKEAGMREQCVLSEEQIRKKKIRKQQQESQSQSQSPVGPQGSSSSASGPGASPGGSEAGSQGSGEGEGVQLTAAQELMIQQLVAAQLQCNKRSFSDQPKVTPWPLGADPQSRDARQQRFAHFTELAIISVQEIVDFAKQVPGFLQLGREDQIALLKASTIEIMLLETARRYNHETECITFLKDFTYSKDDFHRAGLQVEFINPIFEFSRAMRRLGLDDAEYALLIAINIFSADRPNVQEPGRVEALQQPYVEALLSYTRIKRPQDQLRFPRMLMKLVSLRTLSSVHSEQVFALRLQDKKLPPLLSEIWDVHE
hcDAF12 conf: H. contortus DAF-12 receptor agonists, confirmation, cell-based, luminescence, HEK293, lit1-tk-luc, triplicate. shares compounds with hcDAF12 agonist. HEK293 hcDAF-12 lit1-tk-luc reporter; % of Δ7-dafachronic acid response. activation, % at 6.8 µM. 3,400 tested, 61% active;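 active means mean activation across triplicate tests above the threshold derived from the earlier primary screen, cut at about 5.5% in these data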;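 further: 0% = DMSO only wells and 100% = 3 µM Δ7-dafachronic acid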
An asterisk follows results filed as active. Only some compounds are listed: those with a hit (about 4.8% of all), similar ones and a draw of the others.

For COC(=O)c1ccc2nc(C3CCCCC3)c(Cc3ccccc3OC)n2c1 the results were hcDAF12 agonist -1, DAX1 inh-1 0, hgDAF12 agonist 4, ssDAF12 agonist 0 and Rev-erbA mod 10.
`Brc1ccc(-c2nc(-c3ccccn3)no2)o1` gave hcDAF12 agonist 8.0*, DAX1 inh-1 1, hgDAF12 agonist 5, ssDAF12 agonist 0, Rev-erbA mod -4, DAX1 inh-2 -3, LXRb hcDAF ctr 1 and hcDAF12 conf 11*.
`CCN(CC)CCN1C(=O)c2cccc3cc(N)cc(c23)C1=O` gave hcDAF12 agonist 7.6*, DAX1 inh-1 0, hgDAF12 agonist 0, ssDAF12 agonist 0, Rev-erbA mod 11, DAX1 inh-2 -2, LXRb hcDAF ctr 0 and hcDAF12 conf 5.
Cc1ccc2c(c1)C1CS(=O)(=O)N(C3CCCC3)C(=O)N1C2 (stereo not given) was read as hcDAF12 agonist 2, DAX1 inh-1 1, hgDAF12 agonist 3, ssDAF12 agonist -1 and Rev-erbA mod 1.
COc1cccc(-c2nc(N3CCN(C)CC3)c3ccccc3n2)c1O was read as hcDAF12 agonist 7.8*, DAX1 inh-1 0, hgDAF12 agonist 8, ssDAF12 agonist 0, Rev-erbA mod 0, DAX1 inh-2 1, LXRb hcDAF ctr 0 and hcDAF12 conf 5.
`Cc1ccc(OC(=O)N(C)C[C@H]2OCc3cn(nn3)CCCC(=O)N([C@@H](C)CO)C[C@@H]2C)cc1` gave hcDAF12 agonist 1, DAX1 inh-1 -1, hgDAF12 agonist 6, ssDAF12 agonist 0 and Rev-erbA mod 5.
Screening COc1ccccc1OCCOc1ccc(/C=C2/C(=N)N3OC(C)=CC3=NC2=O)cc1OC returned hcDAF12 agonist 7.3*, DAX1 inh-1 -1, hgDAF12 agonist 5, ssDAF12 agonist -1, Rev-erbA mod 11, DAX1 inh-2 -1, LXRb hcDAF ctr -1 and hcDAF12 conf -3.
COC(=O)Nc1sc2c(c1C(=O)NCc1ccco1)CCCC2 was read as hcDAF12 agonist 0, DAX1 inh-1 -1, hgDAF12 agonist -2, ssDAF12 agonist -1, Rev-erbA mod 3 and DAX1 inh-2 0.
CCOC(=O)c1ccc(NC(=O)c2nn(CC)cc2Br)cc1 was read as hcDAF12 agonist -2, DAX1 inh-1 1, hgDAF12 agonist 2, ssDAF12 agonist -2, Rev-erbA mod 0 and DAX1 inh-2 2.
COc1ccc([C@H](C#Cc2ccccc2)CC(=O)O)cc1OC1CCCC1 was read as hcDAF12 agonist -1, DAX1 inh-1 0, hgDAF12 agonist -2, ssDAF12 agonist -1 and Rev-erbA mod -6.
Screening O=C1c2cccc3cccc(c23)C(=O)N1CCO returned hcDAF12 agonist -3, DAX1 inh-1 0, hgDAF12 agonist 2, ssDAF12 agonist -1, Rev-erbA mod 2 and DAX1 inh-2 -1.
Screening Cc1noc(C(=O)Nc2cc(Cl)ccc2O)c1Cl returned hcDAF12 agonist 7.4*, DAX1 inh-1 0, hgDAF12 agonist 0, ssDAF12 agonist 0, Rev-erbA mod -3, DAX1 inh-2 0, LXRb hcDAF ctr 0 and hcDAF12 conf 5.
`Cc1sc(NC(=O)c2cccs2)c(C(N)=O)c1C` gave hcDAF12 agonist 8.5*, DAX1 inh-1 1, hgDAF12 agonist 9, ssDAF12 agonist 0, Rev-erbA mod 6, DAX1 inh-2 1, LXRb hcDAF ctr 0 and hcDAF12 conf 6.2*.
For COc1ccccc1CC(=O)Nc1ccc2c(c1)OC1(CCCC1)O2 the results were hcDAF12 agonist 0, DAX1 inh-1 2, hgDAF12 agonist 8, ssDAF12 agonist -1, Rev-erbA mod -5 and DAX1 inh-2 1.
Screening Cc1ccc(Nc2nnc(SC/C(O)=C(\C#N)c3nc4ccccc4[nH]3)s2)c(C)c1 returned hcDAF12 agonist 9.4*, DAX1 inh-1 0, hgDAF12 agonist 1, ssDAF12 agonist 0, Rev-erbA mod 0, DAX1 inh-2 1, LXRb hcDAF ctr 0 and hcDAF12 conf 5.
Screening O=C1C(C=Nc2ccccc2)=C(O)c2ccccc21 returned hcDAF12 agonist 16*, DAX1 inh-1 4.5*, hgDAF12 agonist 13*, ssDAF12 agonist 1.8*, Rev-erbA mod 3, DAX1 inh-2 -1, LXRb hcDAF ctr 2 and hcDAF12 conf 11*.
`Cc1ccc(-n2c(SCC(=O)NN=Cc3c[nH]c4ccccc34)nnc2-c2ccccc2)cc1` gave hcDAF12 agonist 1, DAX1 inh-1 -1, hgDAF12 agonist -2, ssDAF12 agonist 0 and Rev-erbA mod 1.
Cc1cccc2cc3c(nc12)-c1ccccc1C3=O was read as hcDAF12 agonist 7.2*, DAX1 inh-1 1, hgDAF12 agonist 2, ssDAF12 agonist 0, Rev-erbA mod -5, DAX1 inh-2 1, LXRb hcDAF ctr 0 and hcDAF12 conf 5.
For O=C(NC1CCCCC1)c1cc(-c2ccccc2Cl)on1 the results were hcDAF12 agonist 0, DAX1 inh-1 1, hgDAF12 agonist 8, ssDAF12 agonist -1, Rev-erbA mod -5 and DAX1 inh-2 0.
For COc1ccc(NC(=S)Nc2ccc(N(C)C(C)=O)cc2)cc1 the results were hcDAF12 agonist 1, DAX1 inh-1 0, hgDAF12 agonist 0, ssDAF12 agonist -2, Rev-erbA mod 7 and DAX1 inh-2 -2.
`CCCCOC(=O)Nc1ccc(N(C)C)cc1` gave hcDAF12 agonist 7.2*, DAX1 inh-1 4.4*, hgDAF12 agonist 11*, ssDAF12 agonist 1, Rev-erbA mod -7, DAX1 inh-2 2, LXRb hcDAF ctr 1 and hcDAF12 conf 5.8*.
Screening Cc1nnc(SCC(=O)c2ccc(Cl)cc2)n(N)c1=O returned hcDAF12 agonist 9.6*, DAX1 inh-1 3, hgDAF12 agonist 7, ssDAF12 agonist 1, Rev-erbA mod -1, DAX1 inh-2 1, LXRb hcDAF ctr 1 and hcDAF12 conf 3.
